Laboratory results published in the OligoGym collection.

The sequences below were run against FASN (assay: pooled miR-30 sensor sort-seq; sequence = guide strand). Settings: shRNA.

Going from TTCCTCGGAGTGAATCTGGGTT to TTCAGCTTGCCGGACCGCCGGG, the sensor-assay potency score (higher = more potent) falls from 0.14 to -0.801.

Going from TAGTAGACCGTGCAGAGCTGGG to TCCACGAACTCAAACACCGGGG, the sensor-assay potency score (higher = more potent) falls from -0.853 to -1.02.

First: TTGGAGAGCAGCACACACCGGA
Second: TTCAGGAAGATAGCCATGCCGA
The sensor-assay potency score (higher = more potent) of the first is higher: -0.273 for the first, -1.28 for the second.

Going from TTGACAGCAGCCAAGTCGCGGA to TTGCACACCAGGAGGTCGGCGC, the sensor-assay potency score (higher = more potent) falls from -0.675 to -0.835.

Going from TTGTACTCGGCGGAGGACGTGC to TAGCCCACGAGTGTCTCGGGGT, the sensor-assay potency score (higher = more potent) rises from -0.733 to -0.532.

First: TAGAGGTGCTGAGCCAGCGGGC
Second: TCGAAGAAGAAGGAGAGCCGGT
The sensor-assay potency score (higher = more potent) of the first is lower: -1.55 for the first, 0.123 for the second.

Going from AAGAACTCCAGGTTGTCCCTGT to TTGATGATCAGGTCCACGGCGG, the sensor-assay potency score (higher = more potent) falls from 0.747 to 0.0156.

With TTGAGCTCCTGCAGCAGTGGGG the sensor-assay potency score (higher = more potent) was -0.482.

These sequences were tested against FBLIM1 in the same assay as above. Settings: shRNA.

Compared with TAATAAACCAGTAGACAGGAAA, TTCTCAACAGGTTCTGCCGGGG is higher in sensor-assay potency score (higher = more potent): -1.08 for the first, -0.331 for the second.

First: TAGACAGGAAACTCTGGCCCAG
Second: TTTCATGGAAGTTTCTTCCCAT
The sensor-assay potency score (higher = more potent) of the first is lower: -0.916 for the first, 0.731 for the second.

Compared with TGAAGAGCTGCATAGGTGCAGC, TTGAAGAGCTGCATAGGTGCAG is higher in sensor-assay potency score (higher = more potent): -0.713 for the first, 0.627 for the second.

First: TTTCTCAACAGGTTCTGCCGGG
Second: TTCTGGTAGAAGCTCTGCCCAG
The sensor-assay potency score (higher = more potent) of the first is higher: 0.497 for the first, -1.24 for the second.

Going from TCGACAGACAGGAGGATCCTGC to TTTCCTGTAGAAGTCGTCCAGG, the sensor-assay potency score (higher = more potent) rises from -0.78 to -0.297.

Compared with TCTGGTAGAAGCTCTGCCCAGC, TCTAAGTCTGCAATGAGTGAGG is lower in sensor-assay potency score (higher = more potent): -0.202 for the first, -0.617 for the second.

What follows are sequences tested against FBXL21 in the same assay as above. Settings: shRNA.

Compared with TCAAATTCAAACTTTCTCCAAA, TTCAGTGTGAATTTCATCTAGG is higher in sensor-assay potency score (higher = more potent): -0.476 for the first, 0.327 for the second.

Going from AACAACATTAACTCTAGGGGAA to TAGAGTGTCACTATTATTGGCC, the sensor-assay potency score (higher = more potent) rises from -0.232 to 0.27.

Going from TCACACAGTCTTACAAACCTGA to TAACAACATTAACTCTAGGGGA, the sensor-assay potency score (higher = more potent) falls from 0.117 to -0.101.

Compared with TTTAATGATCTGCTGAATGAGA, TGCATAACAACATTAACTCTAG is lower in sensor-assay potency score (higher = more potent): -0.579 for the first, -0.667 for the second.

Going from TTCTTTGAAGAACGTCTCGAAT to TTGAGTTGATAAAAACAACTGT, the sensor-assay potency score (higher = more potent) rises from -1.19 to 0.22.

TTAACATGAGTCTCGCTTGAGA gave a sensor-assay potency score (higher = more potent) of -0.687.
